Measurements as given in PubChem BioAssay (EPA / NIEHS).
Values joined by “and” are separate entries in the source; they are usually repeats but may differ in a detail not shown here. Identical values can stand only once. Some structures have more than one record in an assay (separate samples or runs), and their calls can disagree. Active and inactive are the calls of the source. The calls were made as follows: active = hit-call score of the fitted dose curve at least 0.9, where 1 is the maximum; inactive = score below 0.9.

Read-out: Human Leukocyte Antigen - DR isotype (HLADR), HLA-DRA (gene 3122)
Assay: BSK_BE3C_HLADR: BioMAP Diversity Plus: BE3C Assay for Human Leukocyte Antigen - DR isotype (HLADR) Biomarker Activity (AID 2283032)
Conditions: primary human bronchial epithelial cells; actives raise or lower the signal
Method: BSK_BE3C is a cell-based, multiplexed-readout assay that uses bronchial epithelial cell, a human lung primary cell, with measurements taken at 24 hours after chemical dosing in a 96-well plate.BSK_BE3C_HLADR is an assay component measured in the BSK_BE3C assay. It measures HLA-DR antibody related to regulation of gene expression using ELISA technology.Data from the assay component BSK_BE3C_HLADR was analyzed into 1 assay endpoint. This assay endpoint, BSK_BE3C_HLADR, was analyzed with bidirectional fitting relative to DMSO as the negative control and baseline of activity. Using a type of binding reporter, gain or loss-of-signal activity can be used to understand changes in the signaling as they relate to the gene HLA-DRA. Furthermore, this assay endpoint can be referred to as a primary readout, because this assay has produced multiple assay endpoints where this one serves a signaling function. To generalize the intended target to other relatable targets, this assay endpoint is annotated to the cell adhesion molecules intended target family, where the subfamily is MHC Class II.
The levels of cell surface (or secreted, indicated by the prefix "s") biomarker endpoints were measured by ELISA. Overt cytotoxicity to cells in confluent adherent cultures (all systems other than the BT system) was assessed by measuring total protein levels using sulforhodamine B (SRB) staining in parallel cultures at the time of biomarker measurements, indicated as SRB endpoints. For proliferation assays for adherent cell types, individual cell types are cultured at sub-confluence and relative cell numbers quantified by SRB staining at time points optimized for each system (48 h: 3C and CASM3C systems; 72 h: BT and HDF3CGF systems; 96 h: SAg system). SRB was performed by staining cells with 0.1% SRB after fixation with 10% TCA and reading wells at 560 nm.Viability and proliferation of PBMC (T cells) was quantified by Alamar Blue reduction for the SAg and BT systems. For PBMC viability (referred to as PBMC Cytotoxicity within the assay endpoint names), cells were plated (75,000/well in a 96-well plate) and then chemical samples added for 1 h before addition of activators, SEB and TSST-1 (20 ng/mL final concentration each). Cells were incubated for 90 h. Then, Alamar Blue (20 uL/well) (Invitrogen, Cat DAL1100) was added for 6 h, and the plates were read with a fluorescence microplate reader at 546/580 nm (excitation/emission). For PBMC proliferation, cells were plated and activated as above but incubated for only 16 h prior to addition of Alamar Blue. Plates were read after 6 h.

Question: How did the outcome turn out when `CC1(C)CC(O)CC(C)(C)N1[O]` was run?
Answer: inactive

Question: With `CC=C(C)C(C)=O` as the compound, how does the outcome read?
Answer: inactive

Question: Which outcome does the source give for `CC(C)C(=O)OCCc1ccccc1` here?
Answer: inactive

Question: How did the outcome turn out when `O=C(O)C(F)(F)C(F)(F)C(F)(F)C(F)(F)C(=O)O` was run?
Answer: inactive

Question: With `C=CC(=O)NC(C)(C)C` as the compound, how does the outcome read?
Answer: inactive

Question: Which AC50 does the source give for `C=CC(=O)OCC(C)OCC(C)OCC(C)OC(=O)C=C` (stereo not given) here?
Answer: 13.6 µM (active)

Question: For `CC/C=C\CCOC(=O)c1ccccc1O`, which AC50 is on record?
Answer: 20 µM (active)

Question: `Oc1ccc(/C=C/c2cc(O)cc(O)c2)cc1` was tested. Which AC50 did it give?
Answer: 20 µM (active)

Question: With `COc1ccc(C(=O)/C(Br)=C\C(=O)O)cc1` as the compound, how does the AC50 read?
Answer: 26.8 µM (active) and 20 µM (active)

Question: Which outcome does the source give for `C=CC(=O)OCCCCCCCC(C)C` here?
Answer: inactive

Question: Which AC50 does the source give for `Oc1c(Cl)cc(Cl)c(Cl)c1Cl` here?
Answer: 6.25 µM (active)

Question: `Cc1c(O)cccc1O` was tested. Which outcome did it give?
Answer: inactive

Question: For `CC/C=C\C/C=C\C/C=C\CCCCCCCC(=O)OC`, which AC50 is on record?
Answer: 13.4 µM (active)

Question: With `CCOC(=O)C1=NOC(c2ccccc2)(c2ccccc2)C1` as the compound, how does the outcome read?
Answer: inactive

Question: `Fc1ccc(Br)cc1` was tested. Which outcome did it give?
Answer: inactive

Question: `CC=C(C)C=CC=C(C)C` was tested. Which AC50 did it give?
Answer: 15.9 µM (active)

Question: With `CCCCCCOC(=O)CCCCC(=O)OCCCCCC` as the compound, how does the outcome read?
Answer: inactive

Question: How did the outcome turn out when `CC(C)c1cccc(C(C)C)c1N` was run?
Answer: inactive

Question: For `c1ccc2sc(SSN3CCOCC3)nc2c1`, which outcome is on record?
Answer: inactive

Question: How did the outcome turn out when `CCCCCCC=O` was run?
Answer: inactive

Question: For `CC(C)[N+](C)(CCOC(=O)C1c2ccccc2Oc2ccccc21)C(C)C`, which outcome is on record?
Answer: inactive

Question: For `O=C(Oc1ccccc1)c1ccccc1C(=O)Oc1ccccc1`, which outcome is on record?
Answer: inactive

Question: How did the outcome turn out when `CC(c1cc(C(C)(C)C)cc(C(C)(C)C)c1O)c1cc(C(C)(C)C)cc(C(C)(C)C)c1O` was run?
Answer: inactive

Question: Which outcome does the source give for `C=C(C)C(=O)OCCCCCCCCCCCC` here?
Answer: inactive

Question: `CCCCCCCCC(CO)CCCCCC` (stereo not given) was tested. Which outcome did it give?
Answer: inactive

Question: `CC1=CC=C(C(C)C)CC1` was tested. Which outcome did it give?
Answer: inactive

Question: Which outcome does the source give for `O=C1CCCCCCCCCCC1` here?
Answer: inactive

Question: `CCOC(=O)C1=NN(c2ccc(Cl)cc2Cl)C(C)(C(=O)OCC)C1` (stereo not given) was tested. Which outcome did it give?
Answer: inactive

Question: What does the source list for `C[N+](C)(C)CCCNS(=O)(=O)C(F)(F)C(F)(F)C(F)(F)C(F)(F)C(F)(F)C(F)(F)C(F)(F)C(F)(F)F`?
Answer: outcome: inactive; AC50: 54.8 µM (active)

Question: `Nc1nc(N)nc(-c2ccccc2)n1` was tested. Which outcome did it give?
Answer: inactive

Question: `C=CC(=O)OCCCCCCOC(=O)C=C` was tested. Which AC50 did it give?
Answer: 7.89 µM (active)

Question: Which outcome does the source give for `CC(CCC(=O)O)(c1ccc(O)cc1)c1ccc(O)cc1` here?
Answer: inactive

Question: `Oc1ccccc1Cc1ccccc1O` was tested. Which outcome did it give?
Answer: inactive

Question: How did the outcome turn out when `c1ccc2c(c1)[nH]c1ccccc12` was run?
Answer: inactive

Question: `Cc1ccc([N+](=O)[O-])cc1N` was tested. Which outcome did it give?
Answer: inactive

Question: How did the outcome turn out when `C1CNCCN1` was run?
Answer: inactive

Question: How did the outcome turn out when `CCC1(C)C(=O)N(Cl)C(=O)N1Cl` (stereo not given) was run?
Answer: inactive

Question: How did the outcome turn out when `O=C(Cl)c1c(Cl)c(Cl)c(C(=O)Cl)c(Cl)c1Cl` was run?
Answer: inactive

Question: For `O=C1CCCCCCCCCCCN1`, which outcome is on record?
Answer: inactive
